Pf growth 48h = P. falciparum growth inhibition at 48 hours (one generation); P. falciparum luciferase growth in erythrocytes, 48 h; Potency, µM (series often up to 28.7 µM), inactives show top-dose activity change, negative = inhibition, hits mostly inhibitors; 310,000 tested, 5.9% active; also: potency is read from the fitted curve at half-maximal effect; % is scaled to controls: 0 for no effect and ±100 for the full control effect
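Firefly luciferase activity from engineered P. falciparum reports growth; inhibitors lower the luminescent signal. Cultures contained 2% hematocrit erythrocytes at 0.1% final parasitemia.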
Cycloheximide cs = counter-screen hit for Shiga toxin inhibitors, cycloheximide; cell reporter, cycloheximide protein synthesis inhibition counterscreen; max response, %; 300,000 tested, 12% active; AID 2314; in the data active = max response mostly above about 13%, no sharp cut-off; inactive = mostly below about 14%; also: read at 38.3 µM for the half of the compounds with a filed dose; 0% is about no effect
Pf growth 96h = inhibits malaria parasite growth, 96 h | P. falciparum luciferase reporter growth, 96 h | Potency, µM (highest dose often 28.7 µM), for inactives: top-dose activity change, negative = inhibition, usual class: inhibitors | 320,000 tested, 6.9% active | AID 504834; also: potency is read from the fitted curve at half-maximal effect; % is scaled to controls: 0 for no effect and ±100 for the full control effect
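Erythrocytes infected with luciferase-expressing P. falciparum were dispensed at 2% hematocrit and 0.05% parasitemia (final), then incubated with compounds 96 hours at 37 C in 5% CO2. Luminescence after detection reagent addition reported growth.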
Shiga toxin inh = blocks Shiga toxin action in Vero cells; Vero cells, Shiga toxin protein synthesis inhibition reporter; inhibition, % at 38.7 µM; 290,000 tested, 9.2% active; in the data active = inhibition mostly above about 28%, no sharp cut-off; inactive = mostly below about 43%; also: 0% is about no effect
Active calls of the source: *; i = inactive; ? = inconclusive; / = not tested or not shown. An excerpt weighted towards active compounds, which were near 21% of everything screened. Unless noted, calls follow the shape of the dose curve; as a rule, active = well fitted inhibition curve with a large enough effect; inconclusive = small, poorly fitted or top-dose-only effect, or another doubt; inactive = no such curve, though single readings can be large or run the other way.

SMILES | Pf growth 48h | Cycloheximide cs | Pf growth 96h | Shiga toxin inh
COC(=O)[C@@H](NC(=O)N(C1CCCCC1)C1CCCCC1)C(C)C | -22.1% | -1.4 | 1.65µM* | -9.4
CC(C)(C)C1CCC(=NNC(=O)CC(=O)NCc2ccccc2)CC1 (stereo not given) | 9.8% | -3.0 | 2.08µM* | -2.5
C[C@]12CCC(O)CC1=CCC1C2CC[C@]2(C)/C(=N\NC(N)=S)CCC12 (stereo not given in full) | 7.3% | -0.7 | ? | -6.1
Cc1cccc(/C(N)=N/OC(=O)c2ccco2)c1 | / | 26.4* | ? | 71.5*
CCOc1cc(C=O)ccc1OCCSc1ccc(C)cc1 | -13.9% | 23.1 | 10.0% | 25.6
CCCCn1c(=N)n(CCOc2ccc(C)cc2)c2ccccc21 | 7.38µM* | -5.8 | 13.7% | -6.5
CCOc1ccc2nc(NC(=O)CSc3nc(-c4ccccc4)c(C#N)c(=O)[nH]3)sc2c1 | 187.9% | 40.7* | 26.2% | 39.3*
COc1cccc(OC)c1C(=O)OCCCOC(=O)c1c(OC)cccc1OC | -20.0% | -2.1 | ? | 11.9
COc1ccc(C[C@@H]2CN3C(=NC[C@@H]3C)N2C[C@H](C)NC(=O)c2ccc(C)c(Br)c2)cc1 | 8.28µM* | 1.3 | 2.62µM* | -7.3
COc1ccc(CNC(=O)c2ccc(-c3ccccc3)cc2)cc1OC | 1.9% | 0.6 | 31.5% | 3.1
O=C(CCCOc1ccccc1)N1CCN(S(=O)(=O)c2ccc(Cl)cc2)CC1 | 11.7µM* | / | 8.7% | /
Cc1nn(-c2cccc(Cl)c2)c2nc(-c3ccncc3)cc(C(=O)N3CCOCC3)c12 | ? | 3.5 | 6.57µM* | 5.6
CCc1ccccc1Nc1nc(N)nc(COC(=O)CCNS(=O)(=O)c2ccccc2)n1 | 11.7µM* | / | ? | /
CCOc1ccc(C(=O)NCC(=O)OCC(=O)N2CCCCC2)cc1 | / | 11.5 | 38.9% | -3.4
COC(=O)c1ccc(COC(=O)c2cccn2C)o1 | 65.2% | 23.7* | 39.2% | 139.7*
CCSc1nnc(NC(=O)C(C)Sc2nc3ccccc3[nH]2)s1 (stereo not given) | 4.3% | 0.7 | 22.8% | 17.8
O=C1CCC(C(=O)N2CCN(c3ccccc3)CC2)CN1CC1CCCCC1 (stereo not given) | ? | 19.6 | -3.2% | 9.2
Cn1c(C(=O)N2CCN(c3cccc(C(F)(F)F)c3)CC2)cc2sccc21 | 4.0% | 0.4 | 9.28µM* | -16.5
Cc1ccc2nc(-c3ccsc3)c(NC3CCCC3)n2c1 | 57.0% | 29.4 | 20.5% | 51.0*
O=C(NCCc1ccc(Cl)cc1)c1ccc(OCC2CCCO2)cc1 (stereo not given) | 31.0% | 33.4* | -4.9% | 92.0*
CCOC(=O)c1c(C)[nH]c2cc(Br)c(OC)cc12 | ? | 17.5* | -6.1% | 0.8
COc1ccccc1C1C(C#N)=C(N)N(N(C)C)C2=C1C(=O)CC(C)(C)C2 (stereo not given) | ? | 3.0 | 0.0% | -6.1
CCOC(=O)C1=C(C)N(C)C(=O)NC1c1ccc2c(c1)OCO2 (stereo not given) | / | 3.2 | 7.0% | -9.3
CCN1/C(=C/c2ccc3cc(C)cc(C)c3[n+]2CC)Sc2cc(C)ccc21 | 11.7µM* | 2.8 | 2.4% | -16.2
CCCc1ccc(C(=O)O/N=C(\N)c2ccccn2)cc1 | -64.8% | -2.1 | ? | -24.8
SMILES | Pf growth 48h | Cycloheximide cs | Pf growth 96h | Shiga toxin inh
Cc1cc(C)cc(CC(Cc2nc3ccccc3[nH]2)c2nc3ccccc3[nH]2)c1 (stereo not given) | 2.33µM* | 8.4 | 121.4% | -2.9
CC/C(=N\N1CCCCCC1)c1c(O)n(-c2ccccc2C)c(=O)[nH]c1=O | ? | -7.2 | 4.65µM* | -2.7
COc1ccc(N=N/C(=C\O)C(=O)c2ccco2)cc1 | i | 39.6* | 222.1% | 83.5*
CN1CCN(CCCNC(=O)c2ccc(/C=C3\Oc4ccccc4N(Cc4ccccc4F)C3=O)cc2)CC1 | ? | -7.1 | 4.3% | -3.5
O=C(/C=C/c1cccs1)N1CCCC1 | 36.1% | 15.8* | 32.2% | 46.3*
CCCNC(=O)C1CC(c2cccc(F)c2)=NO1 (stereo not given) | 58.4% | 0.8 | 78.5% | 4.5
CCCCOP(=O)(OCCCC)C1(NS(=O)(=O)c2ccccc2)C=CC(=O)c2ccccc21 (stereo not given) | 10.4µM* | -2.8 | ? | -20.9
CCOC(=O)Cn1cncc1-c1ccc([N+](=O)[O-])cc1 | 29.1% | 72.2* | -7.5% | 83.9*
O=C(O)c1ccccc1/C=N/NC(=S)NCc1ccccc1 | -1.6% | -1.1 | 1.7% | 19.9
CC(C)(C)c1ccc(C(=O)Nc2ccc(CN3CCS(=O)(=O)CC3)cc2)cc1 | -17.2% | 16.7* | ? | 36.2

Bioassay records: PubChem, National Center for Advancing Translational Sciences (NCATS)
